What follows are molecules tested against T1, Interleukin-1 receptor-associated kinase 4 (Homo sapiens) (UniProt Q9NWZ3). Conditions: at 1 µM.
T1 sequence (whole entry): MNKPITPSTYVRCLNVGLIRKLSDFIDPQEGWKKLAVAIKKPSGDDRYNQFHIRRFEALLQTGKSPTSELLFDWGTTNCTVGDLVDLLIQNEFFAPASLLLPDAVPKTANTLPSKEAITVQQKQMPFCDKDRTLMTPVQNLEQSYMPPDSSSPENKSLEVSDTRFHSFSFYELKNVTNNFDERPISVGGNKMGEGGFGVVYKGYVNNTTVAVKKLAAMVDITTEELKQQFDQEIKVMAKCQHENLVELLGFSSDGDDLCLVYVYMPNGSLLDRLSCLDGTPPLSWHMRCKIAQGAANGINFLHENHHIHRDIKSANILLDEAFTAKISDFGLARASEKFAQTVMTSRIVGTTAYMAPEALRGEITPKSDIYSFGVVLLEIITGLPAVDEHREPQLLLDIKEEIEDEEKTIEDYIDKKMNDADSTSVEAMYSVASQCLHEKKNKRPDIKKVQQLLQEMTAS

Row | Compound | residual activity
1 | O=Nc1c(-c2c(O)[nH]c3ccccc23)[nH]c2ccccc12 | 41%
2 | CC#CC(=O)Nc1cc2c(Nc3ccc(F)c(Cl)c3)ncnc2cn1 | 103%
3 | O=[N+]([O-])c1ccc(-c2nc(-c3ccc(F)cc3)c(-c3ccncc3)[nH]2)cc1 | 104%
4 | O=C(O)c1ccc2c3c1cccc3c(=O)n1c3ccccc3nc21 | 105%
5 | CCN(CC)C(=O)c1ccc(Nc2nc(OCC3CCCCC3)c3nc[nH]c3n2)cc1 | 57%
6 | O=C1Nc2ccc(Br)cc2/C1=C\c1cc2c([nH]1)CCCC2 | 82%
7 | N#CCCc1ccc2c(c1)-c1[nH]c3ccc([N+](=O)[O-])cc3c1CC(=O)N2 | 62%
8 | Cc1cc(Nc2nc(-c3ccccc3)nc3ccccc23)n[nH]1 | 45%
9 | c1ccc(-c2n[nH]c3c2oc2ccccc23)cc1 | 91%
10 | Oc1ccc(Nc2nc(-c3ccc(Cl)cc3)cs2)cc1 | 108%
11 | c1ccc2c(-c3ccncc3)c[nH]c2c1 | 94%

— ChEMBL document CHEMBL2218924, “A broad activity screen in support of a chemogenomic map for kinase signalling research and drug discovery” (Biochem J, 2013)
